Each structure is given as a SMILES string. Active and inactive are the calls of the source.

Test [1] relates to Plasmodium falciparum Sir2 (PF13_0152, Sir2A). In words: Plasmodium falciparum Sir2A binding compounds – biochemical, small-molecule microarray, 635 nm fluorescence, primary screen (AID 1098).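 Also: score merges spot fluorescence intensity with its signal-to-noise ratio.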 The conditions noted are these: fluorescence 635 nm, higher = more signal.
Test [2] is described as follows: probe aDKK1 binding to arrayed compounds – biochemical, biotinylated probe, 635/667 nm fluorescence, primary screen (AID 1099).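 Also: score merges 667nm spot fluorescence with signal to noise across triplicate slides.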 As to conditions: small-molecule microarray, higher = more signal.
Test [3] in a line: probe aCHRDL2 binding to arrayed compounds – biochemical, biotinylated probe, 635/667 nm fluorescence, primary screen (AID 1100). As to conditions: small-molecule microarray, higher = more signal.
Test [4] is described as follows: change in splice reporter luminescence, either direction, cell-based, HEK293, spliceosome inhibition project, primary screen (AID 1101).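 Also: HEK293 cells carrying a splicing-competent luciferase reporter gene; test concentration not given here.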 As to conditions: HEK293 splicing luciferase reporter, 24 h, higher = more signal, called active from +8 up or from −8 down.
Test [5] deals with Fibroblast growth factor 10 (Homo sapiens) (UniProt O15520). In words: compounds binding fibroblast growth factor 10 – biochemical, small-molecule microarray, 635 nm fluorescence, primary screen (AID 1102). As to conditions: FGF10 binding, fluorescence 635 nm, higher = more signal.
Fibroblast growth factor 10 (Homo sapiens), sequence (O15520 whole entry, looked up): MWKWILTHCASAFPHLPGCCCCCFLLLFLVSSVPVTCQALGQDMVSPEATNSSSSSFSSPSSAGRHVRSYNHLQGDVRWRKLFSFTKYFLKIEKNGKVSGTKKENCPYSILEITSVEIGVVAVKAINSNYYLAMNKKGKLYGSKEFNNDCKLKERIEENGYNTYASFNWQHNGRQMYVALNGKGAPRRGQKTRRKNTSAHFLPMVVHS
Test [6] relates to glycogen synthase kinase-3 (GSK3A per assay name; protocol says GSK3B). In words: compounds binding glycogen synthase kinase-3 – biochemical, small-molecule microarray, 635 nm fluorescence, GSK3A, primary screen (AID 1103). Also: the record names both GSK3A and GSK3B. As to conditions: fluorescence 635 nm, higher = more signal.
For test [7], the target named is Epidermal growth factor receptor (Homo sapiens) (UniProt P00533). In words: compounds binding epidermal growth factor receptor – biochemical, small-molecule microarray, 635 nm fluorescence, primary screen (AID 1104).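 Also: score merges 667 nm emission intensity with spot signal to noise over triplicate slides.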 The conditions noted are these: EGFR binding, higher = more signal.
Epidermal growth factor receptor (Homo sapiens), sequence (P00533 whole entry, looked up): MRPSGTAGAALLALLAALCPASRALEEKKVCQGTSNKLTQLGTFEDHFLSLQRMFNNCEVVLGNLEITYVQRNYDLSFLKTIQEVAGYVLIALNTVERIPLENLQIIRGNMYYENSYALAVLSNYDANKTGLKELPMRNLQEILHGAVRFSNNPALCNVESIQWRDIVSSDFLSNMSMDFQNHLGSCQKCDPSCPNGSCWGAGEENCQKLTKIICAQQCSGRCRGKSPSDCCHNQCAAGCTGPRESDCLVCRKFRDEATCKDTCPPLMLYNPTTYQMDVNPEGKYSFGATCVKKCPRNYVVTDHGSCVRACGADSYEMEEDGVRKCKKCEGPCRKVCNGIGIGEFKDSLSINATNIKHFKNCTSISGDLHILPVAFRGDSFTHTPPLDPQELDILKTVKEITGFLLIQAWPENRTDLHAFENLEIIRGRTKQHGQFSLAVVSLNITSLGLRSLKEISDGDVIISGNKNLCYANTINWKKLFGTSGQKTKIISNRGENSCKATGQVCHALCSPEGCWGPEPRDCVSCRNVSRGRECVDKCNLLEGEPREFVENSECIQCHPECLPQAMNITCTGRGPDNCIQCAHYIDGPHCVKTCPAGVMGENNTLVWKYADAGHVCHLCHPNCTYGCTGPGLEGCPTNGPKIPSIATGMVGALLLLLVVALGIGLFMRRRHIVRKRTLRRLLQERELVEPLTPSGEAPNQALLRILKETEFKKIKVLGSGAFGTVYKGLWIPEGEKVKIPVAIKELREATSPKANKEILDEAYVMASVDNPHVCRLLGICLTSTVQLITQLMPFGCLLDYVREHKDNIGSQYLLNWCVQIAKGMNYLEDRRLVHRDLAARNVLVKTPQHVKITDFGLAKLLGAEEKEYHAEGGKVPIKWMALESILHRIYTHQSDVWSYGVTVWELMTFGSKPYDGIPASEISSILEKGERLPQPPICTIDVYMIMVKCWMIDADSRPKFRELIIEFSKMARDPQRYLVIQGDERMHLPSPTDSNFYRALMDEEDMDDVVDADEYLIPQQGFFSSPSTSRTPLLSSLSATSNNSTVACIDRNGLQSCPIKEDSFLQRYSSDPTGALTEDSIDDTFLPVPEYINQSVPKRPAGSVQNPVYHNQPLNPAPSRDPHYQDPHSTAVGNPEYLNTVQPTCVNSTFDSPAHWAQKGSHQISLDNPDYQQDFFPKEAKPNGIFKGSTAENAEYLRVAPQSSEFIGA
The target of test [8] is Follistatin-related protein 3 (Homo sapiens) (UniProt O95633). In words: compounds binding follistatin-related protein 3 – biochemical, small-molecule microarray, 635 nm fluorescence, primary screen (AID 1105).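 Also: score merges emission near 667 nm and signal to noise per printed spot across three slides.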 The conditions noted are these: FSTL3 binding, higher = more signal.
Follistatin-related protein 3 (Homo sapiens), sequence (O95633 whole entry, looked up): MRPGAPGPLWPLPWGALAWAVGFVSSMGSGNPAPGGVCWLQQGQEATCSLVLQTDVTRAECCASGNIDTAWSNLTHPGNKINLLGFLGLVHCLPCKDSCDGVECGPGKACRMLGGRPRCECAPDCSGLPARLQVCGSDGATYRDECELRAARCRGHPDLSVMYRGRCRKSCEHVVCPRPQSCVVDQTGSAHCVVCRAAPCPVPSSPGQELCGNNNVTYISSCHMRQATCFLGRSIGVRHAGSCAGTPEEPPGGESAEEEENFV
The target in test [9] is Dickkopf-related protein 1 (Homo sapiens) (UniProt O94907). In words: small molecules binding DKK1 protein – biochemical, small-molecule microarray, 635 nm fluorescence scan, primary screen (AID 1106).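 Also: score merges emission near 667 nm with signal to noise over three replicate slides.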 As to conditions: higher = more signal.
Dickkopf-related protein 1 (Homo sapiens), sequence (O94907 whole entry, looked up): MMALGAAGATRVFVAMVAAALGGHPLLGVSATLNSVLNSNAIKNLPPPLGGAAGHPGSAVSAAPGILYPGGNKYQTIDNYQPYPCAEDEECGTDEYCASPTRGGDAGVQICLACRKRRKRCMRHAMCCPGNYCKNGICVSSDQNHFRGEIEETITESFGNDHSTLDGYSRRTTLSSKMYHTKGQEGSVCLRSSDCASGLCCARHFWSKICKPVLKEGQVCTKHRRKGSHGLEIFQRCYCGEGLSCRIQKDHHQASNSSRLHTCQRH
Test [10] concerns Inhibin beta A chain (activin A). In words: small molecules binding activin A – biochemical, small-molecule microarray, 635 nm fluorescence scan, primary screen (AID 1107).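 Also: mouse activin A protein probed at 4.33 µg/mL on printed slides; score merges bound-protein fluorescence near 667 nm with spot signal-to-noise.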 As to conditions: INHBA, higher = more signal.
Test [11] relates to Human papillomavirus type 1a protein E7 (residues 44-93). In words: small molecules binding HPV E7 44-93 – biochemical, small-molecule microarray, residues 44-93, 635 nm fluorescence, primary screen (AID 1108).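 Also: E7 fragment applied at 1 µg/mL in TBST for 1 h at 4 C; score combines spot fluorescence with its signal to noise ratio.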 As to conditions: fluorescence 635 nm, higher = more signal.
Test [12] in a line: hepatitis C replication reporter changes, two-sided – Huh7 cells, luciferase reporter, HCV replication inhibitor project, primary screen (AID 1109).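 Also: huh7 hepatoma cells harbouring a luciferase neomycin HCV replicon reporter; luciferase luminescence as measure of HCV replicon replication; test concentration not given here.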 As to conditions: Huh7 HCV replicon luciferase reporter, 48 h; higher = more signal.
In test [13] the target is Left-right determination factor 2 (Homo sapiens) (UniProt O00292). In words: small molecules binding LEFTY2 protein – biochemical, small-molecule microarray, 635 nm fluorescence scan, primary screen (AID 1110). As to conditions: higher = more signal.
Left-right determination factor 2 (Homo sapiens), sequence (O00292 whole entry, looked up): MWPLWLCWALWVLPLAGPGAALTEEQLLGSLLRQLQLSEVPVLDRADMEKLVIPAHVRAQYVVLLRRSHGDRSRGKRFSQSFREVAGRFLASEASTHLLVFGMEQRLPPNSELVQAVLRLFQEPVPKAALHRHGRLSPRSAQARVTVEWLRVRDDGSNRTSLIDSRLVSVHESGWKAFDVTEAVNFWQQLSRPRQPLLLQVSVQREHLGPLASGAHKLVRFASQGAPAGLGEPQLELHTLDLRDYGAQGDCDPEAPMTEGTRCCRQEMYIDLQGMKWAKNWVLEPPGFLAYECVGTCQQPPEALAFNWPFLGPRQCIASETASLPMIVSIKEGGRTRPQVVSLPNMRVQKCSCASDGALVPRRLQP
Test [14] concerns the target Calmodulin-1 (Homo sapiens) (UniProt P0DP23). In words: small molecules binding calmodulin-1 with EGTA – biochemical, small-molecule microarray, Cy5-labelled CALM1, profiling panel (AID 1111).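 Also: labelled calmodulin applied in Tris saline Tween buffer holding calcium plus EGTA and DTT.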 The conditions noted are these: Cy5-CALM1 binding fluorescence, higher = more signal.
For test [15] the target is unchanged. In words: small molecules binding Ca-loaded calmodulin-1 – biochemical, small-molecule microarray, Cy5-labelled CALM1, plus calcium, artefact control for SMM control-protein annotation, profiling panel (AID 1112).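 Also: score merges spot fluorescence with signal to noise from triplicate slides.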 The conditions noted are these: Cy5-CALM1 binding fluorescence, higher = more signal.
Test [16] in a line: probe aWnt5a binding to arrayed compounds – biochemical, biotinylated probe, 635/667 nm fluorescence, primary screen (AID 1113).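 Also: score merges 667 nm fluorescence intensity with signal-to-noise per printed feature.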 The conditions noted are these: small-molecule microarray, higher = more signal.
The nature of test [17]: probe aShh binding to arrayed compounds – biochemical, biotinylated probe, 635/667 nm fluorescence, primary screen (AID 1114).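 Also: probe is biotin-labelled aShh protein from a stem cell growth factor screen; measures binding of labelled protein to compounds printed on the slide; score merges feature fluorescence at 667 nm with signal-to-noise.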 The conditions noted are these: small-molecule microarray, higher = more signal.
The nature of test [18]: probe aNog binding to arrayed compounds – biochemical, biotinylated probe, 635/667 nm fluorescence, primary screen (AID 1115).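 Also: probe is biotinylated aNog protein used at 0.15 µg/mL for 1 h at 4 C; z-score combines 667 nm fluorescence of each spot with its signal to noise.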 As to conditions: small-molecule microarray, higher = more signal.
Test [19] addresses Torsin-1A-interacting protein 1 (Homo sapiens) (UniProt Q5JTV8). In words: compound microarray binding of lysate hLAP1 – cell lysate, small-molecule microarray, COS7 lysate, 635/667 nm fluorescence, primary screen (AID 1116). The conditions noted are these: 635 nm fluorescence, higher = more signal.
Test [20] has as its target Alpha-bungarotoxin (Bungarus multicinctus) (UniProt P60615). In words: compounds binding labelled alpha-BTX control protein – biochemical, small-molecule microarray, Alexa647 label, 635/667 nm fluorescence, artefact control for SMM control protein annotation, profiling panel (AID 1117). The conditions noted are these: alpha-BTX-A647 binding fluorescence, higher = more signal.

Alpha-bungarotoxin (Bungarus multicinctus), sequence (P60615 whole entry, looked up): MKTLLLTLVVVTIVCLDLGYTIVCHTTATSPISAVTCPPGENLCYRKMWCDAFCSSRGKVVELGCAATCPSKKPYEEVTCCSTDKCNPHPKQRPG
Torsin-1A-interacting protein 1 (Homo sapiens), sequence (Q5JTV8 whole entry, looked up): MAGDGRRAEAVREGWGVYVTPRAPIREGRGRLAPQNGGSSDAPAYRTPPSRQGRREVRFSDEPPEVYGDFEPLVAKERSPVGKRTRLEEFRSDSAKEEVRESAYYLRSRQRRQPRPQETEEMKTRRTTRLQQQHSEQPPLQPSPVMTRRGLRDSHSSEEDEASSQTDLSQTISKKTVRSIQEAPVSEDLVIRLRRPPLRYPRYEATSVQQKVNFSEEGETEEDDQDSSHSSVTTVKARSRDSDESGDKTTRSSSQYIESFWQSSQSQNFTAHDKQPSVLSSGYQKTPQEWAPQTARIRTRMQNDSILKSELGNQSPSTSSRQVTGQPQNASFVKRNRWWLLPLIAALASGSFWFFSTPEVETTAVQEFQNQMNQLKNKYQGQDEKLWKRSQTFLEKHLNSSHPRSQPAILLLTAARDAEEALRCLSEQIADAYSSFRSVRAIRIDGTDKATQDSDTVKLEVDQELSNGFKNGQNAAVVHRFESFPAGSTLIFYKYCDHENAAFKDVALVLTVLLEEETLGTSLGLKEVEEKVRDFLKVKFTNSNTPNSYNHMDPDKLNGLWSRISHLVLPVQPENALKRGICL

Take `C=CC[C@]1(C(=O)NCc2ccccc2)N=C(c2ccc(OCCCO)cc2)O[C@H]1c1ccccc1`: the composite z-score in test [1] is 0.689; in test [2] it was 0.213; in test [3], 1.06; in test [5] it was 0.462; in [6] it was 0.165; in test [7], -0.29. The composite z-score in [8] was 0.291; in test [9], -0.328; in [10], 0.173; in test [11] it was 1.46; in [13], -0.778; in [14] it was 0.392. In addition, the composite z-score was -0.483 in test [15]; -0.0944 in test [16]; 0.696 in test [17]; 0.257 in test [18]; 1.62 in [19]; 2.46 in [20]. For the same molecule, the z-score in test [4] was 0.332 (inactive); in test [12], -2.41.

As for `CCOC(=O)CCN1C(=O)[C@H]2[C@H]3[C@H](O)[C@H](O)CC(=NOC[C@@H](O)COCc4ccco4)[C@@H]3CC[C@H]2C1=O`, the composite z-score in [1] is 0.0645; in test [2], 0.587; in [3] it was 0.437; in [5], -0.133; in test [6], -0.412; in test [7], -0.0138. Also, the composite z-score was -0.295 in test [8]; -0.144 in test [9]; 0.383 in test [10]; 0.201 in test [11]; -0.157 in test [13]; 0.2 in test [14]. The composite z-score was 0.369 in test [15]; -0.0462 in test [16]; -0.223 in [17]; -0.0381 in [18]; 0.657 in test [19]; 0.557 in [20]. For the same molecule, the results for the z-score in test [4] and in test [12] were 0.395 (inactive) and 0.395, respectively.

For `COC(=O)[C@@H]1CC[C@H](C)[C@@H](c2ccc(C)cc2)N1C(=O)c1ccc(C=NOC(C)CN2CCCCc3nc(C)c(C)cc32)cc1` (stereo not given in full), the composite z-score in test [1] was 0.775; in [2], -0.136; in test [3], 0.174; in test [5], 0.127; in [6], -0.626; in test [7], 0.598. Also, the composite z-score is 0.0406 in test [8]; 0.323 in [9]; 1.49 in test [10]; -0.278 in test [11]; 0.359 in test [13]; -0.0385 in test [14]. In addition, the composite z-score in test [15] turned out to be 0.076; in test [16] it was 0.0437; in test [17] it was 0.0893; in test [18], 0.0274; in test [19], 0.652; in test [20], 0.709. The results for the z-score in test [4] and in test [12] were -0.423 (inactive) and -3.62, respectively.

Take `COCCOC(=O)N1C(=O)[C@@]2(c3cc(C#CCNC(N)=O)ccc31)[C@H](c1ccc(O)cc1)N1[C@H](c3ccccc3)[C@H](c3ccccc3)OC(=O)[C@H]1[C@@H]2C(=O)N1CCCCCCC1`: the composite z-score in test [1] was determined as 1.08; in test [2] it was 0.614; in [3] it was 0.356; in [5] it was 1.25; in test [6], 0.43; in [7] it was 0.611. The composite z-score in test [8] was 1.38; in [9] it was 0.969; in test [10], 0.85; in [11], 1.13; in [13] it was 0.817; in test [14], -0.0989. Moreover, the composite z-score in test [15] is -0.218; in [16], -0.0718; in [17], 0.108; in [18], -0.559; in test [19] it was 0.774; in test [20], 0.413. The z-score is -0.364 (inactive) in test [4] and -0.768 in test [12].

In the case of `CC(=O)C[C@H](O)[C@@H](NC(=O)OC(C)(C)C)C(C)C`, the composite z-score is -0.276 in [1]; -0.186 in test [2]; -0.306 in test [3]; -0.456 in test [5]; -1.45 in test [6]; -0.397 in test [7]. Further, the composite z-score in test [8] was -0.441; in test [9], -0.31; in [10], 0.123; in test [11], -2.43; in [13] it was -0.319; in test [14], -0.292. In addition, the composite z-score in test [15] is -0.327; in test [16], -0.203; in test [17] it was 0.0121; in [18] it was -0.0926; in [19] it was -0.547; in [20], 0.0557. Besides, the figures for the z-score in test [4] and in test [12] were -0.797 (inactive) and 0.479, respectively.

Source of the values: PubChem BioAssay.
